Experimental data reported in PubChem BioAssay AID485270 (The Scripps Research Institute Molecular Screening Center, 2010).
The whole screen tested about 330,000 compounds, of which about 5,800 (1.8%) were called active. The list comes from a sample in which actives are over-represented; it also holds similar structures and randomly drawn compounds. Unmarked numbers belong to inactive results. No stated cut-off is given here; in the data, active means inhibition mostly above about 38% (no sharp cut-off); inactive means mostly below about 40%.

target: Orexin/Hypocretin receptor type 1 (Homo sapiens) (UniProt O43613); assay: blocks the human orexin 1 receptor (AID 485270); details: OX1R-expressing cells, FRET antagonist read-out; at 6.6 µM; stronger effect = higher value;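 further: 0% = agonist challenge alone and 100% = reference antagonist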
Sequence (O43613 whole entry, looked up): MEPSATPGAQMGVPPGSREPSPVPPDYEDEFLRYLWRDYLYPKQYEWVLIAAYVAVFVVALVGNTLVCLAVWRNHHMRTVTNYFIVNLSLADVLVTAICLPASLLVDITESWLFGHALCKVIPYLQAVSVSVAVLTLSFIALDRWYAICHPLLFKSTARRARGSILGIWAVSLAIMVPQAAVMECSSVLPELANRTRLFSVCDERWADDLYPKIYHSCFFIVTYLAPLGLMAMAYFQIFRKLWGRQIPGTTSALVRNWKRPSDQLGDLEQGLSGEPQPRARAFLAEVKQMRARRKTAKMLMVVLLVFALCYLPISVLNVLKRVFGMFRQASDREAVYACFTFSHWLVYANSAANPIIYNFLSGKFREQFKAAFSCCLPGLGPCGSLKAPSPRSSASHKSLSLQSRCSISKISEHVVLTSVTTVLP

SMILES	inhibition
COc1ccc(CCC(=O)N2CCN(S(=O)(=O)c3ccc(OC)cc3)CC2)cc1	3.59%
COc1ccc(NC(=O)Nc2ccc3c(c2)C(=O)N([C@H](C)CO)C[C@H](C)[C@@H](CN(C)C(=O)Nc2ccc4c(c2)OCO4)O3)cc1	8.87%
Cc1cc(NC(=O)c2cccc(N3C(=O)CCC3=O)c2)no1	11.9%
O=C(Nc1sc2c(c1-c1nc3ccccc3[nH]1)CCCC2)C1CC1	46.5% (active)
COc1ccc(C(=O)NCCc2ccc(S(N)(=O)=O)cc2)cc1OC	17.6%
C=CCC[C@H](Cc1ccc(F)cc1)C(=O)OC[C@@H](NC(=O)[C@@H](CC=C)CC(=O)N[C@H](CO)Cc1ccccc1)C(C)(C)C	-2.5%
CN(c1ccccc1)S(=O)(=O)c1cc(C(=O)N2CCN(c3ncccn3)CC2)ccc1Cl	4.83%
CC(C)(C)OC(=O)C[C@@H]1C/C=C\C[C@@H](CC(=O)N(CCO)Cc2ccccc2)C(=O)N[C@H](Cc2ccccc2)COC1=O	13.4%
Cc1ccc(C(=O)Nc2ccccc2-c2ccccc2)cc1S(=O)(=O)Nc1ccccc1	5.71%
CCN(CC)C(=O)[C@H]1C[C@H](CC(=O)NCC23CC4CC(CC(C4)C2)C3)C(=O)N2CCc3c([nH]c4cc(CCC(=O)N(C)C)ccc34)[C@]12C	5.23%
C=CCC[C@@H](Cc1ccc(F)cc1)C(=O)O[C@H](CNC(=O)[C@H](CC=C)CC(=O)N(CCO)Cc1ccccc1)c1ccccc1	13.9%
CC(=O)Nc1ccc(S(=O)(=O)NCC(=O)OCC(=O)c2ccc[nH]2)cc1	7.15%
Cc1ccc(C(=O)NNC(=O)c2ccc3c(c2)OCCO3)cc1	8.1%
Cc1onc(-c2ccccc2Cl)c1C(=O)OCC(=O)c1ccccc1	21.4%
Cc1cc(NC(=O)COC(=O)/C=C/c2ccc(C)o2)no1	1.38%
CCOc1ccccc1OCC(=O)Nc1ccccc1C(=O)NC1CC1	9.29%
CN(c1ccccc1)S(=O)(=O)c1cccc(NC(=O)Cc2c(F)cccc2Cl)c1	26.3%
C[C@H](CO)N1C[C@H](C)[C@H](CN(C)C(=O)Nc2ccc(C(F)(F)F)cc2)Oc2c(NC(=O)c3ccncc3)cccc2C1=O	12.5%
O=C(NCCN1CCOCC1)c1cc(-c2cccs2)nc2ccccc12	18.8%
Cc1ccc(NC(=O)c2sccc2C)cc1[N+](=O)[O-]	14.5%
COc1cc(C(=O)NC2CCN(C)CC2)ccc1Nc1ncc2c(n1)N(C1CCC(O)CC1)CCC(=O)N2C (centres undefined)	5.47%
Cn1cccc1C(=O)OCC(=O)NCCc1ccccc1	5.82%

SMILES	inhibition
CC(C)(C)NC(=O)Cn1cnc2cc([N+](=O)[O-])ccc2c1=O	132% (active)
C[C@H]1CN([C@@H](C)CO)C(=O)Cc2cc(NC(=O)Cc3ccccc3)ccc2O[C@H]1CN(C)S(=O)(=O)c1cccs1	8.68%
COc1ccc2[nH]c3c(c2c1)CCN1C(=O)C(CC(=O)NCc2cccc(C(F)(F)F)c2)C[C@H](C(=O)N2CCOCC2)[C@@]31C (some centres undefined)	13%
CN(C)/C=C(/C(=O)c1ccc(Cl)c(Cl)c1)c1nnnn1-c1ccccc1	4.6%
Cc1c(/C=N\NC(=O)c2cc3ccccc3o2)c2ccccc2n1C	89.7% (active)
COCC(=O)N=Nc1c(O)[nH]c2ccccc12	68.8% (active)
COc1cc2ccccc2cc1C(=O)Nc1ccncc1	17.8%
Cc1ccc(-n2[nH]c(C)c(/C=N/N3C(=O)c4cccc5cccc(c45)C3=O)c2=O)cc1	67% (active)
O=C(NCc1ccco1)C1CCCN(S(=O)(=O)c2ccccc2)C1 (centres undefined)	22.4%
Cc1ccccc1NC(=O)Cn1c(=O)n(CC2CCCO2)c(=O)c2ccccc21 (centres undefined)	15.6%
Cc1c(NC(=S)Nc2ccccc2)c(=O)n(-c2ccccc2)n1C	6.12%
CC1CCN(S(=O)(=O)c2ccc(NC(=O)C3CC(=O)N(c4ccccc4)C3)cc2)CC1 (centres undefined)	25.5%
CC(C)(C)NC(=O)CN(C(=O)c1csnn1)c1ccccc1-c1ccccc1	67.4% (active)
COc1ccc(CCNC(=O)NS(=O)(=O)c2ccc(C)cc2)cc1OC	-2.44%
CC[C@@]1(C(=O)OC)N[C@H](CN(C)C(C)=O)[C@@H]2C(=O)N(C)C(=O)[C@@H]21	1.97%
CCOCCCNc1nc(-c2ccccc2)nc2ccccc12	13.2%
COc1ccc2sc(-c3ccc(N(C)C)cc3)c(C#CCO)c2c1	50.3% (active)
Cc1cccc(NC(=O)Nc2cccc(Oc3c(F)c(F)c(F)c(F)c3F)c2)c1	45.9% (active)
COC(=O)C1=C(C)N(Cc2ccccc2)C(=NCCCOC(C)C)N[C@H]1c1ccccc1	10.8%
O=C1COc2ccc(C(=O)COC(=O)CCOc3ccccc3)cc2N1	4.75%
COc1ccc(S(=O)(=O)N2CCCCCC2)cc1NC(=O)Cc1ccc(OC)c(OC)c1	8.64%
COc1cccc(NC(=O)CN(C)C(=O)c2cc(C3CC3)nn2-c2ccccc2)c1	14%
